Source: PubChem BioAssay (National Center for Advancing Translational Sciences (NCATS))
ELG1 genotox: inducers of genotoxicity in HEK293T ELG1-luciferase cells. HEK293T ELG1-luciferase reporter, luminescence, 16 h. Potency, µM (highest dose often 46 µM), for the others: at the top dose activity change, positive = activation, hits mostly activators. 1.3% of 330,000 active. AID 504466; also: % of control where 0% means no effect; nearly all actives have a fitted effect of over 60% in size
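DMSO vehicle served as control against compound-treated ELG1-luciferase HEK293T cells; exposure lasted 16 hr at 37 °C and 5% CO2, followed by ONE-Glo luminescence detection after 30 min.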
NPC1 promoter act: NPC1 promoter activation. Huh7 NPC1 promoter luciferase reporter, 24 h. Potency, µM (top dose mostly 9.22 µM), for inactives: at the top dose activation, actives largely listed as activators. 2.4% of 320,000 active; also: % of control where 0% means no effect; nearly all actives have a fitted effect of over 60% in size
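Quantitative HTS used a cell-based reporter: Huh7 cells stably bearing the NPC1 promoter upstream of luciferase were treated with compounds for 24 h, and promoter activation was read as luminescence.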
SMN2 splice enh: enhancers of SMN2 splice variant expression. HEK293 SMN2-luciferase splicing reporter, luminescence, 30-36 h. Potency, µM (series often up to 46.1 µM), without a hit: at the highest dose activity change, positive = activation, actives largely listed as activators. 2.8% of 210,000 active. AID 1458; also: % of control where 0% means no effect; nearly all actives have a fitted effect of over 55% in size
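qHTS luciferase splicing reporter: luminescence rises when SMN2 exon 7 is included in transfected HEK293 cells. Compound exposure lasted 30-36 h at 37C, with 4.5 mM final sodium butyrate as control, followed by a ONE-Glo read.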
FLuc modulator: inhibits or activates purified firefly luciferase, miR-21 counter-screen | purified FLuc, Km substrates, luminescence inhibition | 6.9% of 360,000 active | Potency, µM (titrated, usually from 57.5 µM), for inactives: at the highest dose activity change, negative = inhibition, actives largely listed as inhibitors;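 also: plate controls were vehicle for no effect and reference inhibitor for full effect; nearly all actives have a fitted effect of over 55% in size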
Target sequence (P08659 whole entry, looked up): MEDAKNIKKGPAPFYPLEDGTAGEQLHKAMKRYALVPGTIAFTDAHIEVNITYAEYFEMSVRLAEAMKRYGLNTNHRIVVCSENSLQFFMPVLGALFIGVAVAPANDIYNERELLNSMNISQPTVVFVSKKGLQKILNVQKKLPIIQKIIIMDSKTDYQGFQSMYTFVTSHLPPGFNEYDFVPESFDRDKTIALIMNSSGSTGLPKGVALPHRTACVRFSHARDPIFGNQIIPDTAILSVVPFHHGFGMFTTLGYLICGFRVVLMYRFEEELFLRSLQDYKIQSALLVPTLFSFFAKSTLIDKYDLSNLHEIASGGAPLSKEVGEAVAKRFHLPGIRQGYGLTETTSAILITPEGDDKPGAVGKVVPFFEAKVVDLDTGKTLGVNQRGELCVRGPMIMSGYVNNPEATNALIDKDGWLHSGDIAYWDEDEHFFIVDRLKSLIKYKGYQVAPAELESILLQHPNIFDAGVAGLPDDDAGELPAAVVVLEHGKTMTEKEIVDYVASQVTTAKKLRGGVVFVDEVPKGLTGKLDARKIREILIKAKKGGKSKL
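Biochemical qHTS of compounds, final roughly 60 µM downward over six points, against 10 nM purified firefly luciferase using Km concentrations of substrates (10 uM D-luciferin, 10 uM ATP) in Tris acetate pH 7.5 buffer; luminescence output.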
Rab9 prom act: activates the Rab9 promoter. Huh7 Rab9 promoter-luciferase reporter, luminescence, 24 h. Potency, µM (series often up to 9.22 µM), without a hit: top-dose activation, negative = inhibition, actives largely listed as activators. 2.8% of 320,000 active; also: % of control where 0% means no effect; nearly all actives have a fitted effect of over 60% in size
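Huh7 cells stably carrying a Rab9 promoter-luciferase reporter, 1500 cells per well in OP-MEM I with 10% FBS, treated with compound 24 hours at 37C. Luciferase activity read by luminescence after 10 minutes with Amplite reagent.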
* marks the source's active call; other numbers are inactive results; ? = inconclusive; · = no result given; [ ] = another dose, or the depositor's remark. Only some compounds are listed: those with a hit (about 7.4% of all), similar ones and a draw of the others. Calls follow the shape of the dose curve; as a rule, active = well fitted curve in the direction sought with a large enough effect; inconclusive = small, poorly fitted or top-dose-only effect, or another doubt; inactive = no such curve, though single readings can be large; an effect the other way counts as inactive or inconclusive. Potency is read from the fitted curve at half-maximal effect.

SMILES	ELG1 genotox	NPC1 promoter act	SMN2 splice enh	FLuc modulator	Rab9 prom act
Cc1ccccc1-c1noc(C2CCCCC2)n1	13%	-1%	-6%	17µM*	9%
O=C(Cc1cccs1)Nc1nc2c(s1)CCCC2	?	?	13µM*	17µM*	2.8µM*
CNC(=O)c1cc2c(s1)-c1ccccc1CC2	?	?	7.9µM*	19µM*	?
CN1CCC2(CC1)CCN(C(=O)c1cc(C(F)(F)F)cc(C(F)(F)F)c1)CC2	·	·	1%	·	·
CCCc1nn2c(=O)cc(COC(=O)c3ccc(NC(=O)COc4ccccc4F)cc3)nc2s1	·	·	·	1%	·
COc1ccc(/C=N/NC(=O)c2ccc(COc3cccc4cccnc34)cc2)cc1O	-6%	1%	·	13µM*	-7%
O=C(N/N=C/c1ccc(-c2ccc(Cl)c(C(=O)O)c2)o1)c1cc2c(ccc3ccccc32)o1	5%	13%	·	21µM*	1%
Cc1cc(-c2nnc(CCC(=O)N(C)CCc3ccccc3)o2)no1	?	-3%	·	?	9%
CN1/C(=C\C(=O)c2cccnc2)Sc2ccccc21	?	2.5µM*	14µM*	9.5µM*	2.2µM*
CCOC(=O)N1CCN(C(=O)CNC(=O)c2nn(-c3ccc(OC)cc3)c(=O)c3ccccc23)CC1	0%	6%	25%	3.8µM*	?
COc1ccc2c(c1OC)C(=O)N(c1ccc(C)cc1)C2	18µM*	1.1µM*	·	3µM*	0.71µM*
Cn1cc(C(=O)Nc2ccccn2)c(=O)c2ccccc21	?	?	·	15µM*	?
COc1ccc2nc(NCc3cccnc3)sc2c1	13%	23%	·	?	?
Cc1nc2ccc(NC(=O)N(C)c3ccccc3)cc2s1	?	?	22µM*	13µM*	?
COc1ccc(/C=N/NC(=O)CCn2nnc3ccccc32)cc1	3%	-4%	·	13µM*	1%
O=C(N/N=C/c1ccoc1)c1ccc([N+](=O)[O-])cc1	7%	4%	·	21µM*	1%
Cc1ccc(NC(=O)CCSc2ccccn2)cc1	?	3.5µM*	14µM*	6µM*	3.2µM*
Nc1ccc2oc(-c3cccc4ccccc34)nc2c1	8%	-2%	10%	13µM*	8%
CNC(=O)COc1ccc(Nc2nnc(-c3ccc(C)c(S(=O)(=O)NC(C)(C)C)c3)c3ccccc23)cc1	·	·	-33%	15µM*	·
O=C(CNC(=O)c1cccs1)OCC(=O)c1ccc(Cl)cc1	0%	-3%	·	-7%	-5%
Cc1nc(-c2ccc(NC(=O)c3ccccc3)cc2)cs1	-14%	-7%	·	-1%	-14%
Oc1ccc(-c2nccc(-c3ccccn3)n2)cc1	?	?	·	17µM*	?
Cc1ccccc1NC(=O)CSc1nnc(-c2ccccn2)o1	8%	29%	·	-4%	?
Cc1cc(C(F)(F)F)n2ncc(-c3cccc(Br)c3)c2n1	-3%	12%	8%	4%	9%
CCOC(=O)c1c(NC(=O)Cc2coc3cc(C)ccc23)sc2c1CCCC2	·	·	3%	-12%	·
SMILES	ELG1 genotox	NPC1 promoter act	SMN2 splice enh	FLuc modulator	Rab9 prom act
COc1ccc(Br)cc1/C=N/NC(=O)C[n+]1ccccc1	1%	-1%	·	-3%	5%
Cc1nc2cc(Nc3nnc(-c4ccccc4)c4ccccc34)ccc2n1C	?	3.5µM*	·	0.67µM*	?
CCOc1c(Nc2ccccc2O)c(=O)c1=O	-1%	1%	·	-2%	-9%
CC(=O)Nc1ccc(N=Cc2c(O)c3ccccc3oc2=O)cc1	0%	-4%	·	?	-4%
c1ccc(SCc2nc3ccccc3s2)nc1	?	3.5µM*	·	4.8µM*	1.3µM*
Cc1cccc(/C=C/C(=O)c2ccc(NC3=NCCCS3)cc2)c1	?	8%	-20%	13µM*	18%
O=C(CCCn1c(=O)c2cccn2c2ccc(F)cc21)NCc1ccc(Cl)cc1	·	·	·	4%	·
COC(=O)C1=NN(C(=O)c2ccc(Cl)cc2)C(O)(c2ccccc2)C1 (stereo not drawn)	1%	-1%	-18%	21µM*	2%
Cc1cc(C)cc(C(=O)Nc2nnc(SCC(=O)NCC3CCCO3)s2)c1 (stereo not drawn)	4%	1%	·	?	4%
O=C(Nc1cccc(F)c1)N1CC[C@@]2(CCCN(C(=O)c3ccncc3)C2)C1	·	·	-8%	·	·
CCC(=O)c1cn(CC(=O)Nc2cc(C)ccc2C)c2ccccc12	1%	-5%	·	?	-5%
COC(=O)c1ccccc1-c1ccc(C=O)o1	1%	-1%	·	-1%	-2%
CCN1C(=O)/C(=C2/C=CC=CN2C)SC1=S	-3%	1%	9%	-7%	2%
O=C(Nc1sc(-c2ccccc2)cc1C(=O)O)c1ccccc1	23%	3.2µM*	·	?	2.8µM*
Cc1ccnc(NC(=O)Cc2ccc(-c3ccccc3)cc2)c1	2.3µM*	-4%	·	11µM*	-37%
O=C(NC1CCCCC1)[C@H](O)[C@@H](O)C(=O)NC1CCCCC1	1%	-1%	8%	7%	-6%
Cc1nc2cc(-c3cccc(F)c3)nn2c(C)c1CCC(=O)NC(C)CCc1ccco1 (stereo not drawn)	-5%	0%	5%	15µM*	-2%
COc1ccccc1/C=C1\S/C(=N/NC(=O)c2cccc(Br)c2)NC1=O	-13%	-1%	-18%	9.5µM*	-3%
Clc1cccc(Nc2nnc(-c3ccccc3)c3ccccc23)c1	·	·	-47%	·	·
CCN(CC)c1ccc(/C=C/C(=O)c2ccc(Br)cc2)cc1	1%	-10%	-3%	17µM*	-2%
COc1ccc(NC(=O)COc2ccc(Br)cc2)c(OC)c1	7%	18%	·	-17%	-1%
Cc1cc(C)n(-c2nnc(NC34CC5CC(CC(C5)C3)C4)nn2)n1	?	2µM*	11µM*	2.4µM*	3.5µM*
CCOc1ccc(-c2nc(C)c(C(C)=O)n2O)cc1	?	28%	13µM*	6.7µM*	?
CCCN(C(=O)c1nn(-c2ccc(OC)cc2)c(=O)c2c1c1ccccc1n2C)c1ccc(CC)cc1	·	·	-6%	-5%	·
Cc1nc2scc(C)n2c(=O)c1S(=O)(=O)Nc1cccc(C(F)(F)F)c1	·	·	-18%	-13%	·
CCCCN(C(=O)c1c(-c2ccccc2)noc1C)c1c(N)n(CCC)c(=O)[nH]c1=O	0%	·	·	·	·
Cc1occc1C(=O)NNC(=S)Nc1ccccc1C(F)(F)F	4%	?	?	-18%	2.8µM*
COc1ccc(-c2csc(-c3ccccc3)n2)c(OC)c1	4.6µM*	?	11µM*	3.4µM*	?
